High-throughput results from PubChem BioAssay.
NALP3 yeast inh – NALP3 inflammasome inhibitors in reconstituted yeast, primary screen, luminescence, uHTS | Yeast reconstituted NLRP3/ASC/caspase-1, beta-gal luminescence, 24 h | inhibition, % at 10 µM | 0.39% of 330,000 active | AID 2825, 2010;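 active means inhibition of 50% or more; inactive means inhibition below 50%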;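 further: plate controls were induced DMSO wells for no effect and uninduced yeast grown without galactose for full effect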
NALP1 inh – NALP1 inflammasome inhibitors in reconstituted yeast, colorimetric, S. cerevisiae, triplicate retest; 0.61% of 280,000 active; AID 2071, 2009; inhibition, % at 10 µM; S. cerevisiae NALP1/ASC/caspase-1 growth, X-gal OD620, 72 h; in the data active means inhibition mostly above about 24%, no sharp cut-off; inactive means mostly below about 32%
PERK inh – block of dimerizer-induced PERK translation repression, primary screen, PERK inhibitor project, CHO PERK-DD cells, SEAP luminescence, HTS; 0.17% of 220,000 active; inhibition, % at 5.6 µM; CHO PERK-DD fusion, SEAP luminescence translation reporter; Eukaryotic translation initiation factor 2-alpha kinase 3 (Homo sapiens), Q9NZJ5;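 active means inhibition above the mean inhibition of all tested compounds plus 3 SD, set separately per screening campaign, cut at about 2.9% in these data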;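 further: PERK kinase domain activated by AP20187 dimerizer at 100 nM; 0% = DMSO with dimerizer and 100% = rapamycin at 8.4 µM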
CR mimetic SO – reduction of superoxide in aged yeast, primary screen, HTS. superoxide response (% of plate mean), % at 10 µM. 0.18% of 330,000 active. S. cerevisiae aged cells, superoxide DHE fluorescence; active compounds read low;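 active means superoxide response under a set limit, about three screen SD below normal, cut at about 65% in these data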;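 further: yeast aged for seven days with compound at 30 °C before DHE staining; 100% = average MFI of all compound-treated wells on the plate with controls excluded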
Rce1 inh – yeast Rce1p protease inhibitors, primary screen, biochemical, fluorescence, cell-free homogeneous | CAAX prenyl protease 2 (Saccharomyces cerevisiae (strain ATCC 204508 / S288c)), Q03530 | yeast membranes, quenched prenylated peptide cleavage fluorescence | calls only | 0.27% of 290,000 active;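 active means fall in fluorescence gain of 50% or more versus controls, with final raw signal at or below 3038400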;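 further: plate controls were neutral control wells for no effect and wells lacking membranes for full effect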
Target sequence (Q03530 whole entry, looked up): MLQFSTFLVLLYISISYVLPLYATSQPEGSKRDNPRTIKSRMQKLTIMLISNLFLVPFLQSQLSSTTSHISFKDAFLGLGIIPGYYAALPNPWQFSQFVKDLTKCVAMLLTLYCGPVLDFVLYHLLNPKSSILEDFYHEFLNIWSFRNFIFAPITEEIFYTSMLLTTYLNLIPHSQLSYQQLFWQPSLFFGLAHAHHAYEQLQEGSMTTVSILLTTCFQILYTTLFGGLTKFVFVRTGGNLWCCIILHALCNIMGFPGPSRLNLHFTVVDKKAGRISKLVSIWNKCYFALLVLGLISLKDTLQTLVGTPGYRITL
V-ATPase pHluor – regulators of yeast V-ATPase proton pumping, primary screen, pHLuorin cytosolic pH fluorescence. 0.37% of 350,000 active. response, % at 10 µM. S. cerevisiae; in the data active means response mostly above about 7.3%, no sharp cut-off; inactive means mostly below about 5.4%; further: actives read high
NALP3 confirm – NALP3 inhibitors retested in yeast, confirmation, luminescence, single concentration; shares compounds with NALP3 yeast inh; AID 435006, 2010; inhibition, % at 10 µM; 81% of 1,300 active; yeast expressing human NALP3; in the data active means inhibition above about 48%
Casp1-ASC yeast – CASP1-PYCARD signaling inhibition in yeast, confirmatory test, counterassay for NLRP3 inhibitor program, one-dose | 66% of 1,000 active | inhibition, % at 10 µM | shares compounds with NALP3 yeast inh | AID 488784, 2010 | yeast expressing Caspase-1-ASC, luminescence counter screen
NALP3 yeast rt – NALP3 inhibitors in yeast, repeat test, confirmation, luminescence, single concentration, retest; shares compounds with NALP3 yeast inh; yeast expressing human NALP3, luminescence read-out; inhibition, % at 10 µM; 53% of 1,000 active; AID 488794, 2010
Numbers without * were called inactive; i = inactive; . = no result shown. The list is not random: actives were taken first. Their share in the collection is about 1.6%. Unless noted, no stated cut-off is given here; in the data, active means inhibition above about 50%; inactive means the rest.

SMILES	NALP3 yeast inh	NALP1 inh	PERK inh	CR mimetic SO	Rce1 inh	V-ATPase pHluor	NALP3 confirm	Casp1-ASC yeast	NALP3 yeast rt
Nc1nc2ccccc2cc1-c1cccs1	50.7*	32.4	.	96.9	i	-0.5	69.4*	59.4*	63.0*
O=S1(=O)c2ccc(Br)cc2N2CC[C@H](C2)N1Cc1ccc(Cl)cc1	.	.	.	.	.	0.3	.	.	.
C(=C\c1ccccc1)/CSc1nnc(-c2cccnc2)o1	52.3*	8.7	-1.6	112.2	i	-3.6	44.9	47.2	37.1
Cc1ccc(S(=O)(=O)c2ncccc2[N+](=O)[O-])cc1	57.9*	36.1*	.	91.7	i	4.4	68.7*	67.9*	57.9*
c1ccc(Sc2cccc3ccccc23)c(CNC2=NCCN2)c1	73.7*	78.2*	-0.2	93.2	i	3.4	62.9*	48.9	69.7*
O=C(Cc1ccc(Cl)cc1)N1CCc2ccccc2C1	52.7*	.	.	81.7	i	-1.6	32.4	.	.
Cc1ccc(-n2c(SCCN)nnc2-c2cccc(C)c2)cc1	77.7*	.	0.8	86.0	i	1.3	78.2*	.	.
CC(C)C[C@@H](CN)NC(=O)c1nc[nH]c1C(=O)N[C@@H](CC(C)C)C(=O)CNC[C@H](C)NC(=O)c1nc[nH]c1C(=O)N[C@@H](CC(C)C)C(=O)O	.	.	.	.	.	-3.5	.	.	.
CC1(C)C2CC[C@]3(C)C(CC=C4[C@@H]5C[C@@](C)(CO)[C@@H]6C[C@@]5(CC[C@]43C)C(=O)O6)[C@@]2(C)CC[C@@H]1O (stereo partly specified)	55.3*	.	.	82.7	i	.	57.5*	27.5	30.4
O=C(Cc1c[nH]c2ccccc12)N1CCc2ccccc21	62.0*	9.9	0.0	84.1	i	2.7	38.2	60.0*	59.8*
COc1cccc2cc(C(=O)c3ccccc3)oc12	50.1*	-9.1	0.4	89.4	i	-3.6	33.8	.	.
COCOCCn1cc(CN2CCS(=O)(=O)N(Cc3ccc(-c4ccc(OC)cc4)cc3)C(C)C2=O)nn1 (stereo unspecified)	.	.	.	.	.	-0.6	.	.	.
Cc1nc2c(=O)oc3ccccc3c2n1-c1ccccc1	2.3	0.5	-0.5	94.7	i	1.7	.	.	.
c1ccc(CSc2nnc(-c3cccs3)n2Cc2ccco2)cc1	-103.1	-9.6	-0.3	97.9	i	0.1	-1.6	.	.
O=C(Nc1cccc(N2C(=O)C3C4C=CC(C4)C3C2=O)c1)c1cccs1 (stereo unspecified)	9.0	12.0	0.0	124.0	i	-3.8	.	.	.
CCN1C(=O)[C@H]2[C@@H](c3ccc(C(F)(F)F)cc3)N[C@]3(CCCN(Cc4ccc(OC)cc4)C3=O)[C@H]2C1=O	.	.	.	.	.	-1.2	.	.	.
C[C@@H]1CN([C@H](C)CO)C(=O)CCCn2cc(nn2)CO[C@H]1CN(C)C(=O)Cc1ccccc1	.	.	.	.	.	2.4	.	.	.
CCCCN(C(=O)CC1CCCCC1)c1c(N)n(CCCC)c(=O)[nH]c1=O	.	.	.	.	.	2.1	.	.	.
CCCCNC(=O)[C@]1(C)CCC[C@@]2(C)C3CC[C@@]4(C)C[C@]3(CCC21)CC4=O (stereo partly specified)	53.9*	.	.	74.7	.	3.9	50.4*	60.0*	53.0*
Clc1ccccc1OCCn1cnc2ccccc21	75.8*	30.0*	0.3	100.7	i	-4.8	83.5*	78.8*	63.2*
CC(=O)Nc1cc2c3c(cccc3c1)-c1ccccc1-2	.	.	.	.	.	-1.8	.	.	.
Cc1cccc(-n2ncc3c(N4CC(C)CC(C)C4)ncnc32)c1 (stereo unspecified)	24.9	-28.8	0.7	92.0	i	6.1	.	.	.
CC(C)Cc1nc(SCc2cccnc2)c2c(=O)n(C)c(=O)n(C)c2n1	59.8*	-10.8	-0.6	85.5	i	-2.7	63.6*	57.0*	42.2
CC(C)Oc1ccc2c(=O)c(-c3ccccc3)coc2c1	57.6*	49.2	0.2	109.8	i	6.3	66.0*	40.4	36.7
CCN(c1ccccc1)S(=O)(=O)c1ccc(Cl)c(NC(=O)CN(C)Cc2cccc(F)c2)c1	.	.	.	.	.	-3.6	.	.	.
SMILES	NALP3 yeast inh	NALP1 inh	PERK inh	CR mimetic SO	Rce1 inh	V-ATPase pHluor	NALP3 confirm	Casp1-ASC yeast	NALP3 yeast rt
CCCCc1nc(NCCO)c(C#N)c2c1CCCC2	-30.2	1.8	-0.4	98.7	i	-1.5	.	.	.
COc1ccccc1NC(=O)CN1CCN(CC(=O)Nc2cc(C)ccc2OC)CC1	16.0	8.0	.	.	i	0.2	.	.	.
S=C(NCc1ccc(Cl)cc1)NCc1ccccn1	6.7	6.0	1.0	97.9	i	-0.8	.	.	.
NCCc1nnc(SCc2ccccc2F)o1	62.8*	15.9	1.2	85.7	i	-2.3	74.4*	68.5*	69.5*
CCc1nnc(NC(=S)Nc2ccccc2)s1	54.7*	0.9	0.2	94.5	.	0.1	46.2	.	.
Cc1c2c(nc3c(C(=O)NC4CCCC4)cnn13)CCCC2	10.9	4.2	0.3	110.7	i	-2.9	.	.	.
COc1ccccc1-c1oc2ccccc2c1C#CC(C)(C)O	71.7*	.	.	82.6	.	1.1	59.0*	71.2*	59.8*
N#C/C(=C\c1c(Cl)cccc1Cl)c1nc2ccccc2[nH]1	5.4	19.4	-0.6	116.8	i	-2.5	.	.	.
CN=C1SC(CC(=O)Nc2sc(C)c(C)c2C(=O)OC)C(=O)N1C (stereo unspecified)	33.3	2.4	-0.7	100.9	i	2.5	.	.	.
CNc1n[nH]c(-c2ccccc2)n1	.	.	.	.	.	0.4	.	.	.
COc1cc(C2C(=O)c3ccccc3C2=O)ccc1O	65.8*	18.8	.	97.1	i	1.1	68.4*	65.9*	46.0
CC(C)NC(=O)[C@]1(C)CCC[C@@]2(C)C3CC[C@@]4(C)C[C@]3(CCC21)CC4=O (stereo partly specified)	58.7*	.	.	93.7	.	-0.6	49.2	52.8*	53.1*
COc1ccc(CN2CCC[C@]3(N[C@H](c4ccc(C)cc4)[C@@H]4C(=O)N(Cc5ccccc5)C(=O)[C@@H]43)C2=O)cc1	.	.	.	.	.	-1.6	.	.	.
Nc1nc2sc3c(c2c(=O)s1)CCCC3	70.6*	2.6	-0.2	86.5	i	0.4	83.0*	69.9*	80.0*
CCc1sc(C(=O)Nc2nc(C)cs2)cc1C	56.1*	28.1	.	.	i	-1.7	72.2*	65.5*	54.2*
CC1CCCC(NC(=O)Cc2ccc(Br)cc2)C1C (stereo unspecified)	11.0	3.1	0.6	97.9	i	-1.4	.	.	.
CCOc1ccccc1C(=O)NCC(=O)N(C)CC(=O)Nc1ccc(N2CCOCC2)cc1	.	.	.	.	.	-0.5	.	.	.
